Screens as filed in PubChem.
ERa coact inh: ERα–SRC-1 coactivator interaction inhibitors, primary screen, biochemical, TR-FRET, ERα LBD, estradiol-bound; Estrogen receptor (Homo sapiens), P03372; TR-FRET ER-alpha LBD / SRC-1 peptide; inhibition, % at 25.6 µM; 86,000 tested, 1.7% active; AID 629, 2007; in the data active = inhibition above about 50%;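 note: 0% = receptor plus peptide control and 100% = peptide only without receptor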
Target sequence (P03372 whole entry, looked up, the tested form may be a part): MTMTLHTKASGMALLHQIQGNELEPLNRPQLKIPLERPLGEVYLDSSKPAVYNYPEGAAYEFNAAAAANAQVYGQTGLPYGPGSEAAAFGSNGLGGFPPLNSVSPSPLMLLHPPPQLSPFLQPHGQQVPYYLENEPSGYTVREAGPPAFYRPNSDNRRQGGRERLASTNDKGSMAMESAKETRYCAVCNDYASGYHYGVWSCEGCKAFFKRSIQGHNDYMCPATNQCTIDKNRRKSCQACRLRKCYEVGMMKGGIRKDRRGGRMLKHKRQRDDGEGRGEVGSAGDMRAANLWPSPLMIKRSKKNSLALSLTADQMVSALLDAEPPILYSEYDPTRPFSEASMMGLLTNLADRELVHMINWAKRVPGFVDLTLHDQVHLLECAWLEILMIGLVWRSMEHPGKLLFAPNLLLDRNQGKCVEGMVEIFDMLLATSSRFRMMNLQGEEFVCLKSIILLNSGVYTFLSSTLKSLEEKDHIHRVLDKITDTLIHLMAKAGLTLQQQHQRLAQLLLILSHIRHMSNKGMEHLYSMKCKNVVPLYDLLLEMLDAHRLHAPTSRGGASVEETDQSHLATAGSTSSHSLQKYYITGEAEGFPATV
ERa SRC1 pot: enhancers of ERα–SRC-1 coactivator binding, primary screen, biochemical, TR-FRET, ERα LBD, low estradiol. Estrogen receptor (Homo sapiens), P03372. TR-FRET ERalpha-LBD/SRC-Cy5 coactivator binding, 2 h; 100 = basal binding, no effect. coactivator binding (% of control), % at 25.6 µM. 86,000 tested, 1.3% active. AID 639, 2007; in the data active = activity above about 200%;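 note: binding measured in presence of low estradiol as agonist stimulus; 0% = peptide alone without receptor and 100% = receptor with peptide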
ERb coact inh: inhibitors of ERβ-SRC1 coactivator interaction, primary screen, biochemical, TR-FRET, ERβ LBD, SRC-1 peptide. Estrogen receptor beta (Homo sapiens), Q92731. TR-FRET ER-beta LBD / SRC1-Cy5 peptide binding; receptor agonist-loaded with 1 µM estradiol. inhibition, % at 25.6 µM. 86,000 tested, 1.3% active. AID 633, 2007;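 active = compounds whose percent inhibition of the receptor-coactivator binding signal exceeds about 50% in the single-dose screen, limit read from the data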;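 note: 0% = receptor plus peptide wells without compound and 100% = peptide-only wells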
Smad3 inh: Smad3/FoxH1 peptide binding inhibitors, primary screen, biochemical, TR-FRET. Mothers against decapentaplegic homolog 3 (Homo sapiens), P84022. inhibition, % at 25 µM. TR-FRET Smad3/Dy647-FoxH1 peptide binding, europium anti-His. 88,000 tested, 0.29% active. AID 630, 2007;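 active = compounds that reduce the energy-transfer binding signal between the protein and its labelled peptide by more than half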;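 note: 0% = Smad3 plus labelled peptide maximal FRET and 100% = peptide-only background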
* marks the source's active call; other numbers are inactive results; nt = not tested or not shown; [ ] = another dose, or the depositor's remark. An excerpt weighted towards active compounds, which were near 3.7% of everything screened.

SMILES	ERa coact inh	ERa SRC1 pot	ERb coact inh	Smad3 inh
Cc1ccc2nc(N3CCN(Cc4nnnn4Cc4ccccc4)CC3)c(C#N)cc2c1	38.5	372.4*[fluorescence artefact?]	30.1	-4.0
Cc1cc(C)cc(OCC(=O)Nc2ccc(F)cc2)c1	9.3	79.1	-9.0	-0.5
O=C(Nc1ccc(N2CCN(C(=O)c3ccccc3)CC2)cc1)c1ccc(Br)o1	-0.3	100.5	8.9	0.5
CCc1nc2oc3cc(OC)ccc3c(=O)c2c(=O)n1Cc1ccco1	37.3	78.2	58.6*	3.3
NCCN1C(=O)c2ccccc2[C@@]1(O)c1ccc(Cl)cc1	nt	nt	nt	9.7
Cc1nn(Cc2ccccc2)c(C)c1NC(=O)CSc1nnc(-c2cc(Cl)ccc2O)n1C	53.1*	57.6	47.2	1.4
Cc1ccc2cc(C#N)c(N3CCCN(S(=O)(=O)c4ccccc4)CC3)nc2c1C	39.0	362.6*[fluorescence artefact?]	54.7*[fluorescence artefact?]	9.0
CC(C)OC(=O)CSc1nnc(Cc2ccccc2)n1C	2.4	94.6	5.9	-18.2
FC(F)(F)c1nc(SCc2ccc(Cl)cc2)n[nH]1	nt	nt	nt	-2.0
C=C(CC(=O)O)C(=O)O (tested in a mixture with another compound)	nt	nt	nt	86.6*
O=C(CN1CCCCC1)N1CCCc2c1c(=O)oc1ccc(OCc3ccccc3)cc21	0.9	326.6*[fluorescence artefact?]	-5.2	1.6
CC(=O)c1cccc(NC(=O)Nc2ccc3c(c2)N(C)C(=O)CS3)c1	20.4	92.0	6.0	4.7
O=C(Nc1cccc(-c2nnc(-c3ccccc3)o2)c1)C1CCCCC1	7.6	208.0*[fluorescence artefact?]	9.0	-8.5
O=C(O)C[C@H](Cc1ccccc1Cl)C(=O)O	nt	nt	nt	-0.2
NC1=NC2(CCCCC2)n2c(nc3ccccc32)N1	52.1*[fluorescence artefact?]	35.7	2.8	0.6
O=C(COC(=O)C1CCCCC1C(=O)N1CCc2ccccc21)NCc1ccco1 (stereo unspecified)	50.1*[fluorescence artefact?]	83.2	41.7	9.8
CCC(O)CNc1nc(-n2nc(C)cc2C)nc2sc3c(c12)CCCC3 (stereo unspecified)	1.2	203.5*	-1.3	-1.8
CC(C)Cn1c(CN2C(=O)c3ccccc3C2=O)nc2ccccc2c1=O	29.0	370.3*[fluorescence artefact?]	25.1	27.5
CCN(CC)C[C@@H](O)c1ccc2ccc3ccccc3c2c1	nt	nt	nt	-10.9
CCOc1c(C(N)=O)c(-c2ccccc2)c2c(=O)[nH]c3ccccc3n12	81.5*[fluorescence artefact?]	53.5	60.8*	3.2
CC1(C)OC[C@@H]2O[C@H](n3cnc4c(N)nc(Cl)nc43)[C@H](OS(C)(=O)=O)[C@H]2O1	nt	nt	nt	36.6
Cc1nnc(SCC(=O)NCc2ccco2)[nH]c1=O	-52.1	84.5	3.1	2.9
CC(=O)Nc1cc2c(cc1C(=O)c1ccccc1)OCCO2	28.0	66.8	62.9*	7.2
CCCS(=O)(=O)N1CCC(C(=O)NCCN2CCCC2)CC1	-4.4	103.2	81.5*[fluorescence artefact?]	7.0
CCOc1cc(-n2cnnn2)c(OCC)cc1NC(=O)c1cnccn1	54.5*	137.5	25.8	16.1
SMILES	ERa coact inh	ERa SRC1 pot	ERb coact inh	Smad3 inh
Cc1sc2ncnc(SCC#N)c2c1C	75.5*[fluorescence artefact?]	97.1	48.2	4.0
C=CCNc1nc(NCc2ccccc2)c(C#N)c2c1CN(C)CC2	-1.4	100.1	3.2	-23.8
N#Cc1c(NCCN)nc(NCc2ccccc2)c2c1CCN(Cc1ccccc1)C2	78.5*	96.3	38.3	12.8
O=C(NC1CCCCC1)c1ccccc1NC(=O)C1CC1	-3.5	100.9	2.1	13.0
c1ccc(-c2nn3c(-c4ccco4)nnc3s2)nc1	-8.1	72.5	21.8	14.2
C[C@@]12C[C@H](O)[C@@H]3[C@H](CCC4=CC(=O)CC[C@]43C)[C@H]1CC[C@H]2c1csc(-c2ccccc2)n1	nt	nt	nt	0.4
O=C(CSc1nnc(Nc2ccccc2)s1)NCc1ccco1	-9.5	103.1	16.0	-11.1
Cc1ccc(CNC(=O)CS(=O)(=O)CC(=O)O)cc1	-7.2	112.4	-2.0	7.3
Cc1nnc(SCC(=O)N2CC(=O)Nc3ccccc32)n1-c1ccccc1	-3.0	115.7	1.2	8.2
Cc1ccc2cc(C#N)c(N3CCN(C)CC3)nc2c1	-3.0	97.8	0.6	23.8
COCCCNC(=O)c1ccc2c(=O)n(Cc3ccc4c(c3)OCO4)c(=S)[nH]c2c1	57.6*	120.9	47.1	6.5
